Assay results published in the supplement of paper PMC10338343.
± gives the standard deviation. Over roughly 3,700 sequences, “pre-steady-state target cleavage rate” has its median near 0.02; the highest 2% begin near 0.23. Many of the other results were omitted from the sample, so the highest values are more common in it than they were.

tested on: MILI (PIWIL2) piRISC loaded with Kctd7 piRNA (26 nt); test: pre-steady-state target cleavage rate (min^-1); MIWI and MILI are mouse PIWI proteins and EfPiwi is from a freshwater sponge; tags in brackets are library labels; higher = faster piRNA-guided slicing of the target; settings: guide: Kctd7 piRNA 5'p-UGUUAAUCUCUCAGAGAAGGUGACAG; auxiliary factor: 500 nM mouse GTSF1
Summary of the method: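 In this Cleave-'n-Seq assay, uncleaved targets were sequenced and normalised to depth and to weakly complementary targets. They came from a transcribed, DNA-blocked target RNA library […] mixed with 1 nM active affinity-purified piRISC carrying one synthetic guide, with or without 500 nM GTSF1 partner protein, in HEPES–potassium acetate buffer at 33 °C for 0–8 or 0–960 min. After three trials were pooled and k3 was capped at 0.0001 min^-1, the pre-steady-state cleavage rate was obtained from a burst-and-steady-state fit.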
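Note: 1 nM active piRISC with 0.1 nM target library at 33 °C single turnover.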

| Sequence | pre-steady-state target cleavage rate |
| --- | --- |
| UAGUGACAGUCCUUCUAUGAGAGAUUAACA | 0.0377 ± 0.013 |
| UAGUGACUCAGCUUGUCUGAGAGAUUAACA | 0.112 ± 0.0088 |
| UAGUGAGUCACCUACUCUGAGAGAUUUACA | 0.164 ± 0.053 |
| UAGUGACACAGCUUCUCUGUGAGAUUAACA | 0.0271 ± 0.0057 |
| UAGUGACUCACCUUCUCUGAGAGAGUUAACA | 0.118 ± 0.017 |
| UAGUCUUCACCUUCUCUGAGAGAUUAACA | 0.213 ± 0.019 |
| UAGUGUGUCACCUUCUGUGUGAGAUUAACA | 0.0302 ± 0.004 |
| UAGUGACACACCUUCUCUCAGACAUUAACA | 0.0383 ± 0.011 |
| UAGUGUGUCACCUUCUCUGAGAGUUUUACA | 0.14 ± 0.046 |
| UAGUGACUCACCUUCUCUGAGAGAUUAAAA | 0.0677 ± 0.02 |
| UAGUGAGUCACCUUCUCUGAAGAGAUUAACA | 0.0119 ± 0.0044 |
| UAGUGACACACCUUCUCUGAGAGAUUAUGA | 0.0394 ± 0.012 |
| UAGUGACACACCUUCUCUGAGAGAUUCACA | 0.258 ± 0.057 |
| UAGUCUGACACCUUCUCUGAGAGUUUAACA | 0.109 ± 0.016 |
| UAGUGUGUCACCUUCUCUGAGAGAUUAAAA | 0.108 ± 0.022 |
| UAGUGUGCACCUUCUCUGAGAGAUUAACA | 0.196 ± 0.024 |
| UAGUGACUCACCUUCUCUGAGAGUUUUACA | 0.0214 ± 0.01 |
| UAGUCUGUCACCUUCUCUGAGAAAUUAACA | 0.143 ± 0.018 |
| UAGUGUGUCACCUUCUCUGAGAGUUUAUGA | 0.0769 ± 0.038 |

| Sequence | pre-steady-state target cleavage rate |
| --- | --- |
| UAGUGAGUCACCUUCUCUGAGAGAUAUAACA | 0.347 ± 0.046 |
| UAGUGUGUCACCGUCUCUGAGAGAUUAACA | 0.113 ± 0.012 |
| UAGUCAGUCACCUUCUCUGAGAGAUUAAGA | 0.135 ± 0.024 |
| UAGUGAGUCACCUUCUCUCAGAGUUUAACA | 0.0248 ± 0.0099 |
| UAGUGACACACCUUCUCUGAGACAUUAACA | 0.0514 ± 0.0091 |
| UAGUCACUCACCUUCUCUGAGAGAUUAACA | 0.207 ± 0.0095 |
| UAGUGUGUCAGCUUCUGUGAGAGAUUAACA | 0.129 ± 0.013 |
| UAGUGAGUCACCUUCUCUGAGAGUUAACA | 0.253 ± 0.077 |
| UAGUGAGUCACCUUCUCUGAGAGAUUGACA | 0.208 ± 0.042 |
| UAGUGUGUCACCUUCUCUGAGAGAUUAAGA | 0.145 ± 0.036 |
| UAGUGACAGACGCUUCUCUGAGAGAUUAACA | 0.0399 ± 0.0079 |
| UAGUGACACACCUUCUCUGAGAGAUUACA | 0.0753 ± 0.023 |
| UAGUCUGUCACCUUCUGUGAGAGUUUAACA | 0.0702 ± 0.016 |
| UAGUGACAGUCCUUCUCAGAGAGAUUUACA | 0.0138 ± 0.0054 |
| UAGUGACAGACCUUCUCUGUGAGAUAAACA | 0.0102 ± 0.0046 |
| UAGUGAGUCACCUUGCUCUGAGAGAUUAACA | 0.351 ± 0.077 |
| UAGUCUGUCACCUUCAGAGAGAGAUUAACA | 0.0227 ± 0.0099 |
| UAGUGUGAUCACCUUCUCUGAGAGAUUAACA | 0.24 ± 0.018 |
